# Bioassay records (PubChem)
# Dyrk1A ADPGlo: rat Dyrk1A kinase inhibitors, primary screen, biochemical, single point, plate reader. ADP-Glo luminescence, NFATc1 peptide. Dual specificity tyrosine-phosphorylation-regulated kinase 1A (Rattus norvegicus), Q63470. 310,000 compounds, 0.43% hits. inhibition, % at 12.5 µM;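 further: plate controls were vehicle with enzyme for no effect and no enzyme for full effect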
# Wnt bcat act: Wnt/beta-catenin pathway activators, primary screen, cell-based, plate reader, single point | Wnt/beta-catenin reporter cell assay, activator | activation, % at 9.35 µM | 300,000 compounds, 1.2% hits; in the data active means activation above about 30%, passing the limit was not always enough;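 further: 0% = neutral control wells and 100% = positive control wells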
# GSIS activator: GLuc luminescence reporter in INS-1E cells, primary screen for activators of glucose-dependent secretion of insulin; INS-1E GLuc reporter insulin secretion, 2-3 h; activation, % at 16.6 µM; 370,000 compounds, 0.61% hits;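 active means lowest replicate activation of at least 40%, so every replicate reaches that level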;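 further: 0% = median of neutral control wells and 100% = median of IBMX positive control wells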
# NSD2 HMT inh: NSD2 histone methyltransferase inhibitors, primary screen, biochemical, AlphaScreen, single concentration, set 2. inhibition, % at 12.5 µM. Histone-lysine N-methyltransferase NSD2 (Homo sapiens), O96028. NSD2 peptide methylation, 120 min. 310,000 compounds, 0.54% hits
# MITF TRPM1 HTS: activators of MITF-driven TRPM1 promoter reporter, primary screen, cell-based, SK-MEL-5, luciferase, single point | SK-MEL-5 TRPM1-promoter luciferase, 24 h; % of positive control, neutral wells = 0 | activation, % at 12.5 µM | AID 588334, 2011 | 300,000 compounds, 0.75% hits;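 active means mean activation of at least 80% with every replicate also reaching 80%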;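 further: 0% = neutral control wells and 100% = parthenolide positive control wells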
# miR122 inh: miR-122 Renilla sensor signal increase in Huh7, primary screen, miR-122 inhibitor project, cell-based, single point, plate reader | Huh7 miR-122 Renilla luciferase sensor, 48 h; neutral wells = 0, positive control = 100 | activation (reporter increase), % at 12.5 µM | 340,000 compounds, 0.3% hits;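 active means mean replicate activation score at least 90 and every replicate individually at or above 90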;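 further: higher luciferase means less miR-122 activity so hits act as miR-122 inhibitors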
# AlphaScreen art: AlphaScreen signal interference with preloaded methylated product, dose response, artefact control for NSD2 inhibitor project, biochemical, cherry-picked samples. shares compounds with NSD2 HMT inh. AlphaScreen artifact counterscreen, preloaded methylated H4 peptide. AC35, µM (doses to about 10 µM), without a hit: top-dose activity change, negative = signal loss. 1,500 compounds, 9.4% hits. AID 1053174, 2014; call rule not given here
# * = called active by the depositor; . = no result shown; [ ] = another dose, or the depositor's remark. Hits are enriched below; roughly 2.4% of the tested compounds scored in any of these assays. Unless noted, no stated cut-off is given here; in the data, active means inhibition above about 50%; inactive means the rest.
SMILES,Dyrk1A ADPGlo,Wnt bcat act,GSIS activator,NSD2 HMT inh,MITF TRPM1 HTS,miR122 inh,AlphaScreen art
COCc1[nH][nH]c(=O)c1C=NCC(=O)OC,-3,0,-12,51*,-10,-4,-6%
Cc1[nH][nH]c(=O)c1C(c1ccc(-c2ccc(Cl)c(C(=O)O)c2)o1)c1c(C)[nH][nH]c1=O,6,0,11,131*,-3,-4,2%
Cc1cccc2nc(-c3cccc(NC(=O)Cc4ccccc4)c3)cn12,13,0,-5,-3,3,7,.
CCC(C)NCCCCOc1ccc(Cl)cc1C (centres undefined),4,.,17,60*,-4,-5,-5%
CN=c1oc2ccc(Cl)cc2cc1C(N)=O,14,-2,.,.,.,9,.
C/C(=N\NC(=O)c1nnn(-c2nonc2N)c1C)c1ccc(-c2ccccc2)cc1,-1,-2,13,99*,17,-1,-1%
CCOC(=O)c1ccc(NC(=S)Nc2ccc(C)cc2)cc1,-4,3,4,0,-2,-7,.
CCS(=O)(=O)NCC[C@H]1CC[C@@H](NC(=O)C2CCCCC2)[C@H](CO)O1,.,.,4,.,.,.,.
CCn1cc(/C=N\NC(=O)C2(C)CC2(Cl)Cl)c(C)n1 (centres undefined),6,.,16,63*,-10,-1,2%
CN1C(=O)c2cc(NC(=O)C3CCOCC3)ccc2OC[C@H]2O[C@@H](CC(=O)O)CC[C@H]21,.,.,4,.,.,-7[16.7 µM],.
CCCNC(=O)N[C@@H]1C=C[C@H](CC(=O)NC2CCCCC2)O[C@H]1CO,.,.,7,.,.,.,.
CC(C)(C)NC(=O)C(c1ccco1)N(C(=O)Cn1nnc(-c2ccc(F)cc2)n1)c1ccccc1F (centres undefined),1,.,-16,50*,-4,-5,-3%
CCOC(=O)c1cc2c(nc1N)CCCC2,.,7,19,0,7,.,.
CN(C)CCNc1ncnc2oc(-c3ccccc3)c(-c3ccccc3)c12,10,0,53*,51*,19,-3,-6%
CCC(=O)N1CC2(C1)[C@H](c1ccc(-c3cccc(F)c3)cc1)[C@@H](CO)N2CC1CC1,.,.,4,.,.,.,.
Cc1oc(-c2cccs2)nc1CN1CCN(C2CCCC2)C(CCO)C1 (centres undefined),.,0,-18,52*,20,3,-2%
O=C(c1cccnc1)N1CC2(C1)[C@H](c1ccccc1)[C@H](CO)N2CC1CC1,.,.,15,.,.,.,.
Cn1c(N)c(C#N)c2c(c1=S)CSC(C)(C)C2,9,-1,19,51*,-6,-1,-2%
CCN(CC)CCCN(Cc1cc2cc3c(cc2[nH]c1=O)OCO3)C(=S)NCCCOC,15,0,1,75*,7,5,-2%
CNCCCCOc1ccccc1-c1ccccc1,4,-1,-11,64*,17,-5,-7%
COc1ccc(C(=O)NCC(=O)OCC(=O)NC(=O)c2ccc(C(C)(C)C)cc2)cc1OC,8,7,24,-3,18,-4,.
Cc1ccc(Cl)c(OCC(=O)Nc2cc(S(=O)(=O)N3CCOCC3)ccc2N2CCCC2)c1,-4,3,-23,73*,17,7,-4%
Fc1ccc(CSc2nnc(-c3cccs3)o2)cc1,-2,21,-10,-6,70,.,.
Cc1nnc(Sc2cc(NCCO)c([N+](=O)[O-])c3nonc23)s1,.,-6,6,60*,-65,.,-3%
CSc1nc2ccccc2n1CC(=O)Nc1ccccc1,9,.,.,1,15,-1,.
SMILES,Dyrk1A ADPGlo,Wnt bcat act,GSIS activator,NSD2 HMT inh,MITF TRPM1 HTS,miR122 inh,AlphaScreen art
C[C@@H]1CN([C@H](C)CO)C(=O)c2cc(NC(=O)Nc3ccc(F)cc3)ccc2O[C@@H](C)CCCCO[C@H]1CN(C)C(=O)NC1CCCCC1,.,.,-21,.,.,-14[16.7 µM],.
CCOC(=O)c1c2c(n(Cc3ccccc3)c1C)C(=O)C(=O)c1ccccc1-2,0,-6,-33,63*,-103,.,9.3µM*
NC(=O)c1ccc(-n2nnnc2SCC(=O)c2ccc(O)c(O)c2)cc1,7,-1,8,89*,0,129*,-5%
O=C(C[C@H]1CC[C@H](NC(=O)c2ccccn2)[C@H](CO)O1)NCc1cc(F)cc(F)c1,.,.,-6,.,.,.,.
CC(/C=C1\SC(=S)N(NS(=O)(=O)c2ccc(C)cc2)C1=O)=C\c1ccccc1,-9,-1,-27,73*,-12,0,-11%
O=C1CS/C(=N/N=C/c2c[nH]c3ccccc23)N1,.,0,-4,-1,.,8,.
CCC(C)NCCCOc1cc(Cl)ccc1Cl (centres undefined),-3,.,.,52*,3,5,-1%
COc1ccc(Nc2oc(COc3ccccc3OC)nc2C#N)cc1,-5,-3,.,51*,-15,.,-2%
C[C@@H]1CN([C@@H](C)CO)C(=O)c2cccc(NS(=O)(=O)c3cn(C)cn3)c2O[C@H]1CN(C)Cc1ccc(C(F)(F)F)cc1,.,.,0,.,.,13[16.7 µM],.
c1ccc(-c2cc3c(ccc4nonc43)nn2)cc1,-4,0,.,-2,8,2,.
Cc1ccc2ncccc2c1N,0,0,-19,-2,-1,-4,.
COc1ccc2c3c(n(C)c2c1)[C@@H](CO)N(Cc1nccs1)CC31CN(C)C1,.,.,28,.,.,.,.
NC1=C(Br)C(=O)c2ccccc2C1=O,23,10,.,57*,.,10,-4%
CC(C)NC(=O)N(C)C[C@H]1Oc2ccc(NC(=O)Cn3cnnn3)cc2C(=O)N([C@H](C)CO)C[C@H]1C,.,.,18,.,.,1[16.7 µM],.
CC(C)NC(=O)Nc1ccc2c(c1)C(=O)N([C@@H](C)CO)C[C@H](C)[C@@H](CN(C)Cc1ccc3c(c1)OCO3)OCCCC[C@H](C)O2,.,.,-4,.,.,15[16.7 µM],.
CCCC(=O)Nc1ccc2c(c1)OC[C@H](C)N(C(=O)CC)C[C@H](C)[C@H](OC)CN(C)C2=O,.,.,9,.,.,-8[16.7 µM],.
CO[C@H]1CN(C)C(=O)c2ccc(NC(C)=O)cc2OC[C@@H](C)N(C(=O)C2CC2)C[C@H]1C,.,.,-2,.,.,.,.
CCC(=O)N1CC(=O)N2[C@H](C1)[C@H](c1ccc(-c3cccnc3)cc1)[C@@H]2CO,.,.,20,.,.,.,.
O=C(CC(F)(F)F)N1C[C@H]2[C@@H](c3ccccc31)[C@@H](CO)N2C(=O)Cc1ccccc1,.,.,-6,.,.,19[16.7 µM],.
